Measured values: PubChem BioAssay (NCATS)
Results filed as inconclusive are left out. Where a call stands in place of a potency, no number is given. Activity calls are given as the source filed them. Calls come from the whole dose curve; as a rule, active = well fitted inhibition curve with a large enough effect; inconclusive = small, poorly fitted or top-dose-only effect; inactive = no such curve, though single readings can be large or run the other way.

Assay: qHTS assay for measurement of the activity of small molecule inhibitors on Zika virus induced Caspase-3 activity in human iPSC derived neural progenitor cells (hNPCs) (AID 1224857); note: nearly all actives have a fitted effect of over 65% in size
Details: hNPCs ZIKV-induced caspase-3/7, Caspase-Glo luminescence, 6 h; series mostly up to 45.7 µM
Description: National Center for Advancing Translational Sciences [NCATS]
Johns Hopkins University School of Medicine
Increase in the Caspase-3 activity indicates an activation of apoptosis cell death pathway caused by Zika virus infection in certain types of neuronal cells including human neural progenitor cells (hNPCs), astrocytes, and astrocytoma cell line (SNB-19). This cell-based caspase-3 activity assay measures the increased caspase-3 activity in the human iPSC derived neural progenitor cells (hNPCs) after a 6-hour Zika virus infection with a luminescence readout. A decrease in the luminescence signal in this assay by small molecule treatment indicates an inhibitory effect of that small molecule on the Zika virus induced caspase-3 activity that may correlate with its effect on reduction of Zika virus caused cell death.
The medium for hNPCs consists of DMEM/F12, N2 supplement (ThermoFisher, Cat.# 17502048), NEAA (ThermoFisher, Cat. # 11140050), 2 ug/ml heparin, 2 uM cyclopamine, and B27 (ThermoFisher, Cat. # 17504044). A Caspase-Glo 3/7 assay kit (catalog number G8092; Promega, Madison, WI) was used to detect caspase-3 activity induced by Zika virus infection in human cells. The reagent mixture was reconstituted as described in the protocol from the manufacturer. Polystyrene tissue culture treated and PDL coated white plates were obtained from Greiner Bio-One (Monroe, NC). Cells were seeded in 384- or 1536-well assay plates and cultured at 37 C with 5% CO2 for 16 to 20 hours. The typical cell seeding density in the 1536-well plate assay is 350 cells/well in 3 ul medium for hNPCs in tissue culture treated plates. Compounds were added to cells and incubated for one hour before addition of ZIKV solution to cells (2 FFU/cell). After incubation at 37 C with 5% CO2 for 6 hours, the reagent mixture of Caspase-Glo 3/7 assay kit was added to each well, followed by incubation at room temperature for 30 minutes. The luminescence intensity of the assay plates was measured using a ViewLux plate reader (PerkinElmer). Data were normalized by using the cell-containing wells without ZIKV as a negative control (0% induction of caspase 3/7 activity) and wells containing ZIKV infected cells (Caspase-3 activity induced) as a positive control (100% induction of caspase 3 activity). The percentage inhibitions of the increased Caspase-3 activity by small molecule inhibitors were then calculated.

Structure (SMILES)	Potency
Fc1ccc(CN(C2=NCCN2)c2c(Cl)cccc2Cl)cc1	inactive
N[C@@H](CS(=O)O)C(=O)O	inactive
Nc1ccc(CCNc2ncnc3c2ncn3C2OC(CO)C(O)C2O)cc1 (stereo not given)	inactive
CCSC(=N)N	inactive
O=c1ccc2c(OCCCCc3ccccc3)c3ccoc3cc2o1	inactive
O=C1C2C=CC=CC2=NC(=S)N1CCN1CCC(=C(c2ccc(F)cc2)c2ccc(F)cc2)CC1 (stereo not given)	inactive
Oc1ccc(Cn2cc[nH]c2=S)cc1	inactive
C=CCNc1ncnc2ccc(Br)cc12	inactive
NC(=O)c1ccccc1	inactive
CC(/C=C/c1cccc(Oc2ccc(F)cc2)c1)N(O)C(N)=O (stereo not given)	inactive
O=C(O)[C@H]1NCCC[C@H]1C(=O)O	inactive
[N-]=[N+]=Nc1ccc(C(=O)CSC[C@H](NC(=O)CC[C@H](N)C(=O)O)C(=O)NCC(=O)O)cc1	inactive
Cn1ccnc1	inactive
CC(O)C(O)[C@H]1CNc2nc(N)[nH]c(=O)c2N1 (stereo not given in full)	inactive
O=C(O)/C=C/c1ccc(O)c(O)c1	inactive
O=C(O)C1CN(CCCP(=O)(O)O)CCN1 (stereo not given)	inactive
NCCCNCCCCNCCCN	inactive
Nc1ccc(N2C(=O)c3ccccc3C2=O)c(Cl)c1	inactive
NC1(C(=O)O)CC1	inactive
CC1CCN(CC[C@H]2CCCN2S(=O)(=O)c2cccc(O)c2)CC1	inactive

Structure (SMILES)	Potency
N[C@@H](Cc1ccc(O)c(I)c1)C(=O)O	inactive
CN(C)CCC(c1ccc(Br)cc1)c1ccccn1 (stereo not given)	inactive
CC[C@H](NC(=O)c1c(C)c(-c2ccccc2)nc2ccccc12)c1ccccc1	inactive
COc1ccc(-c2ccc(N)[n+](CCCC(=O)O)n2)cc1	inactive
C[C@H](O)C(=O)C1=Nc2c(nc(N)[nH]c2=O)NC1	inactive
O=C(O)C1=CCCNC1	inactive
O=C(N[C@@H](Cc1ccccc1)C(=O)CCl)OCc1ccccc1	inactive
NC(N)=NC(N)=Nc1cccc(Cl)c1	inactive
COc1ccc2c(c1)CCC1C2CC[C@@]2(C)C1CC[C@@H]2NCCCCCCN1C(=O)C=CC1=O (stereo not given in full)	inactive
O=c1[nH]c(=O)c2nc3ccccc3nc2[nH]1	inactive
Nc1nc2[nH]c(=O)cnc2c(=O)[nH]1	inactive
CCCCCCCCCCCCCCC[C@H](O)[C@H](N)CO	inactive
CC(N)(Cc1ccc(O)cc1)C(=O)O (stereo not given)	inactive
NC1(C(=O)O)CCc2cc(C(=O)O)ccc21 (stereo not given)	inactive
CC1=C(C(=O)O)N2C(=O)[C@@H](NC(=O)C(N)C3=CCC=CC3)[C@H]2SC1 (stereo not given in full)	inactive
Oc1ccc(/C=C/c2ccc(/C=C/c3ccc(O)cc3)c(Br)c2)cc1	inactive
O=C1Cc2c([nH]c3ccc(Br)cc23)-c2ccccc2N1	inactive
NC(N)=[N+]1CCc2ccccc2C1	inactive
CCCn1c(=O)c2[nH]c(-c3ccc(S(=O)(=O)O)cc3)nc2n(CCC)c1=O	inactive
CCCCCCC/C=C\CCCCCCCCC(=O)O	inactive
